Measurements taken from PubChem BioAssay AID1487 (National Center for Advancing Translational Sciences (NCATS), 2009).
The whole screen tested about 200,000 compounds, of which about 25 (0.01%) were called active. Another 23% or so got no clear call; they are omitted. Many of the other results were omitted from the sample, so actives are more common in it than they were. A number with no mark means an inactive call. The call rests on the fitted dose curve; in most records, active means well fitted inhibition curve with a large enough effect in the signal ratio, with a control signal flat (not every such curve was filed as active); inconclusive means small, poorly fitted or top-dose-only effect, or effect the other way, or a change in a side signal; inactive means flat fitted curve, though single readings scatter; the % refers to the signal ratio.

Experiment: qHTS Assay for Modulators of Lamin A Splicing
Conditions: HeLa LMNA splicing GFP/RFP minigene ratio, 48 h; series mostly up to 46 µM; ratio change, negative = inhibition: at the top concentration
Excerpt: NCGC Assay Overview: Hutchinson-Gilford Progeria Syndrome (HGPS) is a pediatric premature aging disease caused by a spontaneous mutation in the lamin A/C (LMNA) gene. The mutation activates a cryptic splice site in the LMNA pre-mRNA which results in production of a pre-lamin A protein that cannot be processed properly. The mutant protein accumulates in the nucleus and negatively affects numerous cellular functions. Correction of the splicing defect in HGPS patient cells using a targeted oligonucleotide (exo11) leads to reversal of the cellular disease phenotypes. To identify small molecule modulators of aberrant LMNA splicing, a homogenous assay was constructed in HeLa cells that used a GFP containing minigene to report on correction of aberrant splicing in lamin A and a RFP (DsRed2) to report on cell viability, uniformity and nonspecific effects on the assay signal. This assay was adapted to laser-scanning microplate cytometry (Acumen, TTP Labtech) where miniaturization of the assay to a 1,536-well plate format was possible. References: Bowen, W. P.; Wylie, P. G. Application of Laser-Scanning Fluorescence Microplate Cytometry in High Content Screening. Assay Drug Dev Technol 2006;4:209-221. Scaffidi P, Misteli T. Reversal of the cellular phenotype in the premature aging disease Hutchinson-Gilford progeria syndrome. Nat.
NCGC Assay Protocol Summary: Reagents/Controls: Stable clones expressing DsRed2 and lamin A-EGFP were generated by Cell and Molecular Technologies in S3 HeLa cells. HeLa cells were prepared for the assay when they were 70-90% confluent. The cells were counted and resuspended in Opti-MEM I (no phenol red; Gibco), 2% FBS, 1% penicillin/ streptomycin (Gibco) at concentration of 120 cells/uL concentration. The suspension was passed through a Falcon basket filter with pore size 40um (Beckton Dickson). Control titrations: column […] 1536-well plate contained a sixteen point titration (1:2 dilutions) in duplicate of ancitabine (Sigma: A8598) beginning at 40 uM final concentration. Column 2 contained a sixteen point titration (1:2 dilutions) of cycloheximide beginning at 1.4 mM final concentration. Column 3 contained ancitabine at 40 uM and column 4 contained was the vehicle control (0.5% DMSO final concentration). Assay Steps: 5 uL of HeLa cells were plated in Aurora LoBase black clear bottom (cyclic-olefin polymer) 1536-well plates at a final density of 600 cells/well. Controls and library compounds were added with a 1536-well pin array using the Kalypsys pin-tool. The plates were then incubated for 48 hrs in a cell-culture incubator (37 °C; 5% CO2, 98% humidity). Following incubation the plates were read on the Acumen Explorer using the 488 nm laser. Data was collected on objects between 10 and 100 um in size. Cell objects were defined by a 15 um width x 10 um depth filter. The ratio of the total object intensity in PMT1 (500-530 nm emission; GFP) over PMT3 (575-640 nm emission; RFP) was calculated for analysis. Keywords: NIH Roadmap, MLSCN, MLI, MLSMR, qHTS, NCGC, lamin A, Progeria, RNA splicing.
On the % scale 0 is the no-effect control and ±100 the full control effect; potency means the concentration at half of the fitted maximal effect.

Structure (SMILES)	ratio change, negative = inhibition	Potency
COC(=O)c1c(NC(=O)CCCC(=O)O)sc2c1CCCCC2	-7.02%	–
O=C(Nc1ccc2nc(SCC(=O)N3CCc4ccccc43)sc2c1)c1ccccc1F	3.72%	–
COc1c(C=O)c(CCN(C)C(=O)c2ccc(F)cc2)cc2c1OCO2	23%	–
COc1ccc(S(=O)(=O)NCC2CCCN(C(=O)c3occc3C)C2)cc1 (stereo unspecified)	5.38%	–
CC12CN(NC(=O)c3ccc(Cl)cc3)C3(C#N)CC1CCC23C (stereo unspecified)	15.3%	–
O=C(Nc1ccccc1C(=O)O)c1cc(S(=O)(=O)N2CCCCC2)cs1	5.58%	–
Cc1ccc([N+](=O)[O-])c(OCCCNCC(C)O)c1 (stereo unspecified)	-18.3%	–
CC(C)CNc1ncnc2c1nnn2C	14%	–
CN(C)S(=O)(=O)N1CCN(c2ccc([N+](=O)[O-])cc2)CC1	10.9% [at 9.22 µM]	–
COc1ccc(C2=NN(C(=O)CCC(=O)O)C(c3cccs3)C2)cc1OC (stereo unspecified)	4.17%	–
COc1ccc(Sc2nc(-c3ccccc3)ncc2OC)cc1	15.7%	–
CCOC(=O)c1sc(=NC(=O)/C=C/c2cccs2)n(C)c1C	2.93% [at 9.22 µM]	–
Cc1cccc(C)c1NC(=S)N(Cc1cccnc1)Cc1ccccc1Cl	17.6% [at 9.22 µM]	–
CC(=O)c1cccc(-n2nnnc2SCC(=O)NNC(=O)C2CCCCC2)c1	7.45% [at 9.22 µM]	–
COC(=O)CSc1ncnc2c1cnn2-c1ccc(C)cc1C	0.727%	–
Cc1ccccc1-n1nc(SCC(=O)O)sc1=S	-1.17%	–
O=C(Nc1ccccc1F)C(c1ccccc1)N1Cc2ccccc2C1=O (stereo unspecified)	18.7%	–
CC(=O)NCC(=O)N1CCCC(C(=O)c2ccc3c4c(cccc24)CC3)C1 (stereo unspecified)	9.21%	–
O=C(CNC(=O)c1cc(=O)[nH]c2ccccc12)Nc1ccc(F)c(F)c1	3.5% [at 9.22 µM]	–
O=C(Nc1ccc(C(=O)OCc2cc(=O)n3nc(C4CC4)sc3n2)cc1)c1ccc(F)cc1	4.29%	–
Cc1cc(C)cc(OCC(=O)O/N=C(\N)Cc2ccc([N+](=O)[O-])cc2)c1	-7.35%	–
O=C(Cc1ccc(Cl)cc1)NCc1nc(-c2ccccc2)no1	13.3%	–
CCc1nnc2c3ccccc3nc(N3CCN(c4ccc(C)cc4C)CC3)n12	-13.9%	–
CCOC(=O)Cn1c(=O)n(-c2ccccc2OC)c2nc(-c3cccc(F)c3)nc(C(N)=O)c21	-9.35%	–
COc1cccc(NC(=S)N(Cc2ccc(C)cc2)Cc2ccccn2)c1	-5.44%	–
CC1CN(/C=C/C(=O)C(F)(F)F)CC(C)O1 (stereo unspecified)	-0.822%	–

Structure (SMILES)	ratio change, negative = inhibition	Potency
COc1ccc(SCc2cc(=O)c3ccc(C)c(C)c3[nH]2)cc1	-9.07%	–
CC(=O)N1CCCc2ccc(NS(=O)(=O)c3ccc(F)cc3F)cc21	6.09%	–
COc1ccc(C(C)=O)cc1CSc1nc2nc(C)cc(C)n2n1	11.6%	–
O=C(Nc1ccc(Br)cn1)c1ccc([N+](=O)[O-])cc1Cl	7.76%	–
COc1cc(OC)cc(C(=O)NCCc2csc3nc(-c4ccccc4F)nn23)c1	-12.9%	–
Cc1c(-c2cccc(NC(=O)C(C)(C)C)c2)nc2ncccn12	6.73%	–
O=C(Nc1nnc(-c2ccco2)o1)c1ccc(S(=O)(=O)N2CCOCC2)cc1	16.1% [at 9.22 µM]	–
Cc1c(CCNC(=O)c2ccc(C(F)(F)F)cc2)sc2nc(-c3ccc(F)cc3)nn12	1.9%	–
O=C(NCCc1ccccc1)c1cnc2sc(N3CCCC3)nn2c1=O	15.1%	–
Cc1cccc(Cn2c(CN3CCC(C(=O)NCc4ccccc4Cl)CC3)cc3ccccc32)c1	0.813%	–
COc1cc(C(=O)Nc2cc(C(F)(F)F)ccc2-n2cncn2)cc(OC)c1OC	-20%	–
COc1ccccc1CNC(=O)c1ccccc1NC(=O)c1nsc2ccccc12	6.29%	–
CC(C)(C)n1nnnc1C(c1ccc2ncccc2c1)N1CCSCC1 (stereo unspecified)	–	6.31 µM (active)
COc1cccc(CNC(=O)C2CCN(S(=O)(=O)c3ccc4c(ccn4C)c3)CC2)c1	-12.3%	–
CNc1nc2c(C)cccn2c(=O)c1C=Nc1ccc(OC)cc1	-17.3%	–
CCCCCN(C(=O)NC(=O)Nc1cccc(C)c1C)S(C)(=O)=O	-26.2%	–
O=C(CSc1nnc2ccc(-c3ccncc3)nn12)N1CCCCC1	22.1%	–
Cc1ccc(SCC(=O)Nc2ccc3oc(-c4ccccc4F)nc3c2)cc1	28.4%	–
O=C(CN(c1cccc(Cl)c1)S(=O)(=O)c1ccccc1)NN=C1CCCC1	14.5%	–
CSc1ccc(S(=O)(=O)NC2CCCCC2)cc1	-9.18% [at 46.1 µM]	–
CCOC(=O)c1c(-c2cccc(C)c2)csc1NC(=O)c1c(-c2ccccc2)noc1C	–	0.631 µM (active)
COc1cc(NS(=O)(=O)c2ccc3c(c2)OCC(C(=O)N2CCCC2)O3)cc(OC)c1 (stereo unspecified)	-0.229%	–
CCOc1ccc(Nc2ncnc3scc(-c4ccc(OC)cc4)c23)cc1	-25.8%	–
CCOc1ccc(-n2cnc3c(=O)[nH]c(N)nc32)cc1	19.4%	–
CC1(C)CN(c2ccc(-c3ccnc4ncnn34)cc2)C1=O	-28.7%	–
